Results taken from PubChem BioAssay.
Unmarked numbers belong to inactive results. No rule for the calls is given here. Where a SMILES comes first, the peptide text is derived from it. The star is where a group is joined. Boc = CC(C)(C)OC(=O)*

The compounds below were run against Pantothenate synthetase (Mycobacterium tuberculosis (strain ATCC 25618 / H37Rv)) (UniProt P9WIL5) (assay: Recombinant Mtb pantothenate synthetase (PanC) inhibitors, coupled enzyme, confirmatory (AID 375;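 also: 0% = full reaction with vehicle and 100% = no enzyme background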)). Conditions: coupled enzyme assay; at 10 µM, stronger effect = higher value.
Pantothenate synthetase (Mycobacterium tuberculosis (strain ATCC 25618 / H37Rv)), sequence (P9WIL5 whole entry, looked up): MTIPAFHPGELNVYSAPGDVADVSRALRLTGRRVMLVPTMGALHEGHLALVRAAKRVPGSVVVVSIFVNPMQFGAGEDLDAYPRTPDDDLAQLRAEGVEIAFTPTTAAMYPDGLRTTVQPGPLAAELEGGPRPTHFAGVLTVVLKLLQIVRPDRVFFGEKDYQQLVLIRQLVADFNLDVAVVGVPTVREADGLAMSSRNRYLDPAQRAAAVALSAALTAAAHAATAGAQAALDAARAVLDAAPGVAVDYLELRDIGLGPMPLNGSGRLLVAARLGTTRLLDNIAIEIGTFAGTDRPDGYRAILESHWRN

Row | Structure (SMILES) | inhibition
1 | O=C(O)C1CC(=O)N(c2ccc(OCc3ccccc3Cl)cc2)C1 (stereo not given) | 0%
2 | O=C(CSc1nnc(-c2ccncc2)o1)Oc1ccccc1 | 0%
3 | Nc1nc2n(n1)C(c1cccc(Cl)c1)CC(c1ccc(F)cc1)N2 (stereo not given) | 0%
4 | O=C(CN(Cc1ccco1)C(=O)CNS(=O)(=O)c1ccc(F)cc1)NCCc1ccccc1 | 3%
5 | O=C(NCCC1=CCCCC1)C1CC(=O)N(C2CCCCCC2)C1 (stereo not given) | 2%
6 | CC(Sc1nnnn1C)C(=O)Nc1ccc(Oc2ccccc2)cc1 (stereo not given) | 0%
7 | Cc1ccc(S(=O)(=O)N2CCOCC(=O)NCCOCCNC(=O)COCC2)cc1 | 0%
8 | COC(=O)C1=C(N)Oc2cc(C)[nH]c(=O)c2C1c1ccncc1 (stereo not given) | 0%
9 | COc1ccc(-c2cn3c(C)c(C(=O)Nc4cc(NC(C)=O)ccc4OC)sc3n2)cc1 | 4%
10 | O=C(CCN1C(=O)c2ccccc2C1=O)Nc1ccc(F)cc1 | 0%
11 | CCN(CC)CC#CCOC(=O)C(O)(c1ccccc1)C1CCCCC1 (stereo not given) | 1%
12 | O=c1cc(C(F)F)oc2c1ccc1ccccc12 | 0%
13 | CNC(=O)c1ccc2nc(NC(C)=O)sc2c1 | 0%
14 | Cc1cc(C)nc(SC2=CS(=O)(=O)c3ccccc32)n1 | 0%
15 | O=C(NCC1CCCO1)c1cccc(N2CCCC2=O)c1 (stereo not given) | 0%
16 | Cc1cccc(C)c1OCc1nnc2c3cnn(C)c3ncn12 | 0%
17 | CN1CCN(Cc2nc3c(c(=O)n(C)c(=O)n3C)n2Cc2ccccc2Cl)CC1 | 0%
18 | O=C(NC1CCCCC1)N(Cc1ccccc1)Cc1ccco1 | 1%
19 | CCOc1ccc(C(=O)N(Cc2ccc(N(C)C)cc2)C2CCS(=O)(=O)C2)cc1 (stereo not given) | 0%
20 | O=c1[nH]c(SCc2ccc(F)cc2)nc2c1cnn2-c1ccc(F)cc1 | 0%

Row | Structure (SMILES) | inhibition
21 | CC(C)(C)n1ncc2c(=O)n(CC(=O)NCc3ccco3)cnc21 | 11%
22 | CCOC(=O)C1CCN(S(=O)(=O)c2cc(Cl)c(C)cc2OC)CC1 | 4%
23 | Fc1ccc(-c2csc3nnc(SCc4cccnc4)n23)cc1 | 0%
24 | O=C(Nc1ccc2c(c1)OCCO2)c1cnc2n(c1=O)CCS2 | 0%
25 | CC(C)(C)OC(=O)N1CCCC1C(=O)NC(Cc1ccccc1)C(=O)O (stereo not drawn) (Boc-Pro-Phe-OH; configuration not given here) | 4%
26 | Cn1c(COc2ccc(Cl)cc2)nnc1SCC(=O)NC1CCCCC1 | 0%
27 | C=C(Cl)COc1ccc2c(C)cc(=O)oc2c1 | 2%
28 | Cc1ccc(S(=O)(=O)N2CCN(c3nc(C)nc4sc(C)c(C)c34)CC2)cc1 | 2%
29 | Cc1ccc(C)c(NC(=O)CC(NCCCN2CCOCC2)C(=O)O)c1 (stereo not given) | 7%
30 | Cc1ccc(C(=O)Nc2c(C(=O)N3CCOCC3)cnn2-c2ccccc2)cc1 | 0%
31 | Cc1cc(C)cc(OCCCC(=O)O)c1 | 4%
32 | COc1ccc(-n2nnnc2SCC(=O)N2CCOCC2)cc1 | 3%
33 | CCOC(=O)C1=C(C)Nc2ncnn2C1c1cc(OC)ccc1OC (stereo not given) | 0%
34 | O=C(NCc1cccs1)C(Cc1ccccc1)n1cccc1 (stereo not given) | 0%
35 | CCCCOCCCNC(=O)c1cccs1 | 0%
36 | CC(=O)c1ccccc1Oc1nc(CN2CCOCC2)nc2scc(-c3cccs3)c12 | 3%
37 | Cc1c(C(=O)OCC(C)C)[nH]c2c1C(=O)CC(c1ccco1)C2 (stereo not given) | 1%
38 | COc1ccc(S(=O)(=O)NCCOc2ccccc2)cc1OC | 0%
39 | COc1ccc(-c2nsc(SCC(=O)Nc3cc(C)on3)n2)cc1 | 0%
40 | O=C(CCn1c(=S)[nH]c2ccccc2c1=O)NCC1CCCO1 (stereo not given) | 4%
